Many of the other results were omitted from the sample, so hits are more common in it than they were.
NS1 function inh = inhibitors of influenza NS1 protein function; 270,000 compounds, 0.4% hits; AID 2326; Potency, µM (titrated, usually from 46.1 µM); calls by dose curve; further: actives are rising curves; nearly all actives have a fitted effect of over 50% in size
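S. cerevisiae expressing influenza A NS1, grown in glucose, washed, then diluted 1:100 into pH 6.0 -URA galactose medium with 23 nl compound. Growth recovery read as OD600; NS1-free strain serves as control.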
LmPK inh = inhibitors of Leishmania mexicana pyruvate kinase; Potency, µM (highest dose often 57.5 µM), actives largely listed as inhibitors; 290,000 compounds, 0.37% hits; Q27686; purified LmPK, Kinase-Glo ATP luminescence, 1 h
Target sequence (Q27686 whole entry, looked up): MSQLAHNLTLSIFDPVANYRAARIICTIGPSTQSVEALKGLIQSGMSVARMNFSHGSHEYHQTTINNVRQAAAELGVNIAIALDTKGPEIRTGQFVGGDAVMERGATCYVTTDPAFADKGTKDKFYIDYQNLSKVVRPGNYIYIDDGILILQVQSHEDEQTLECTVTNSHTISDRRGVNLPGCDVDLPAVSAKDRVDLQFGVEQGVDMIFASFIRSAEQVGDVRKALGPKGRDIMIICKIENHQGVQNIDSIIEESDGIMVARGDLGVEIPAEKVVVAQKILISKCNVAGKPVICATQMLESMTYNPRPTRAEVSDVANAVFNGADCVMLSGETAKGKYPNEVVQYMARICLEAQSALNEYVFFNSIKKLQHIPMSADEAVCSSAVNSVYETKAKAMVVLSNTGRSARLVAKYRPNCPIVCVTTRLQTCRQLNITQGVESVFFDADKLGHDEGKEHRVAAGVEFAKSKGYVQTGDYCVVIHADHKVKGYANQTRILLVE
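Purified LmPK (0.1 nM) converted ADP (0.1 mM) to ATP with PEP (0.5 mM) in imidazole buffer pH 7.2 with KCl and MgCl2, 1 h at room temperature. ATP was read by Kinase-Glo luminescence; data normalized to uninhibited and no-enzyme controls.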
Tb PYK inh = inhibitors of Trypanosoma brucei pyruvate kinase. Q57TT1. TbPYK enzyme, Kinase-Glo Plus ATP luminescence, 45 min. Potency, µM (highest dose often 76.8 µM), most hits filed as inhibitors. 410,000 compounds, 0.12% hits. AID 624173; further: nearly all actives have a fitted effect of over 50% in size
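Luminescent Kinase-Glo Plus end-point after 45 min room-temperature reaction of T. brucei pyruvate kinase started with 130 uM ADP (final). Buffer TEA 50 mM pH 7.2 with KCl, MgCl2, BSA, Tween-20; titration-based qHTS with fitted concentration-effect curves.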
Shiga inhibitor = inhibitors of Shiga toxin in Vero cells | inhibition, % at 38.7 µM | Vero cells, Shiga toxin protein synthesis inhibition reporter | 290,000 compounds, 9.2% hits; in the data active means inhibition mostly above about 28%, no sharp cut-off; inactive means mostly below about 43%
SARS PLP yeast = blocks SARS-CoV papain-like protease in a yeast assay | 330,000 compounds, 0.19% hits | S. cerevisiae expressing SARS-CoV PLpro, growth rescue | Potency, µM (highest dose often 32.9 µM), hits mostly activators; calls by dose curve; further: nearly all actives have a fitted effect of over 55% in size
CHX counter = affects cycloheximide protein synthesis inhibition readout, counter-screen; cell reporter, cycloheximide protein synthesis inhibition counterscreen; max response, %; 300,000 compounds, 12% hits; AID 2314; in the data active means max response mostly above about 13%, no sharp cut-off; inactive means mostly below about 14%; further: read at 38.3 µM for the half of the compounds with a filed dose
Each line names hits and unclear results; the compound was inactive in the other large screens. Unless noted, the call rests on the fitted dose curve; in most records, active means well fitted curve in the direction sought with a large enough effect; inconclusive means small, poorly fitted or top-dose-only effect, or another doubt; inactive means no such curve, though single readings can be large; an effect the other way counts as inactive or inconclusive.

Cc1cccc(-c2nc(SCCCOc3ccccc3Cl)n3[nH]c(=O)cc3n2)c1	none (no result: NS1 function inh, LmPK inh, Shiga inhibitor, SARS PLP yeast, CHX counter)
CN1CCC(CNC(=O)Nc2csc3ccccc23)CC1	none
CCc1ccc(Nc2nc3c(S(=O)(=O)c4cccc(Cl)c4)nnn3c3ccsc23)cc1	none (no result: NS1 function inh, LmPK inh, Shiga inhibitor, SARS PLP yeast, CHX counter)
COc1ccc(NC(=O)Nc2ccon2)cc1OC	none
O=C(NCc1ccc2c(c1)OCO2)c1ccc2c(c1)OCO2	Shiga inhibitor 46, CHX counter 26
CCCCc1ccc(NC(=S)Nc2ccc(Nc3ccc(OC)cc3)cc2)cc1	NS1 function inh inconclusive, SARS PLP yeast inconclusive
Cc1snc(SCC(=O)c2ccc([N+](=O)[O-])cc2)c1C#N	Tb PYK inh 35µM, Shiga inhibitor 64, CHX counter 30 (no result: NS1 function inh)
COc1ccc2nc(N(Cc3cccnc3)C(=O)C3COc4ccccc4O3)sc2c1 (centres undefined)	none (no result: NS1 function inh, LmPK inh, Shiga inhibitor, SARS PLP yeast, CHX counter)
Cc1nnc(SCC(=O)Nc2nsc(-c3ccccc3)n2)s1	CHX counter 15
COC(=O)CNC(=O)c1cccc(-c2ccc(OC)cc2)c1	Shiga inhibitor 80, CHX counter 36
O=C(O)COn1c(-c2ccccc2)nc2ccc([N+](=O)[O-])cc21	Shiga inhibitor 49, CHX counter 25
Cc1ccc(NC(=O)CSc2ncnc3c2sc2ccccc23)cc1C	none (no result: NS1 function inh, LmPK inh, Shiga inhibitor, SARS PLP yeast, CHX counter)
CC(/C=N/Nc1nnc(C)c(=O)[nH]1)=C\c1ccccc1	Shiga inhibitor 81.2, CHX counter 26.3
O=C(Cc1ccccc1F)Nc1nc2ccccc2[nH]1	CHX counter 24
CCOc1ccc(CC(=O)Nc2c(C(=O)c3ccc(C)cc3)oc3ccccc23)cc1OCC	none (no result: NS1 function inh, LmPK inh, Shiga inhibitor, SARS PLP yeast, CHX counter)
Cc1ccc2cc3cc(C(=O)N4CC(C)CC(C)C4)oc3nc2c1 (centres undefined)	Shiga inhibitor 41, CHX counter 27
CCn1c(C)c(C)c2cc(C(=O)NCCc3ccc(C)cc3)ccc21	none (no result: NS1 function inh, LmPK inh, Shiga inhibitor, SARS PLP yeast, CHX counter)
OC(COc1ccc(OCC(O)CN2CCCCC2)cc1)CN1CCCCC1 (centres undefined)	none (no result: Shiga inhibitor)
Cc1cc(Br)ccc1NC(=O)CCSc1ccccc1	Shiga inhibitor 47.5, CHX counter 16.2
CCCN1C(=O)C2(c3ccccc31)c1c(oc3ccccc3c1=O)C(=O)N2CCO (centres undefined)	none (no result: NS1 function inh, LmPK inh, Shiga inhibitor, SARS PLP yeast, CHX counter)
O=C(NCc1cccnc1)c1ccc(-c2ccc(Cl)cc2)o1	none
CCOC(=O)c1c(C)[nH]c(C(=O)N/N=C/c2cccc(OC)c2)c1C	Shiga inhibitor active, CHX counter 15
CCc1noc(C)c1C(=O)NC1CCCc2c1cnn2-c1ccc(C(C)(C)C)cc1 (centres undefined)	SARS PLP yeast inconclusive
COc1cc(OC)cc(C(=O)Nc2nc3ccccc3[nH]2)c1	Shiga inhibitor 129, CHX counter 59
COc1ccc(/C=N/NC(=O)c2ccoc2C)cc1COc1ccc(Cl)cc1	Shiga inhibitor 91.4, CHX counter 33.3 (no result: SARS PLP yeast)
O=C(Nc1cccc(-c2nc3ncccc3o2)c1)c1sc2cc(Cl)ccc2c1Cl	Shiga inhibitor 44
Cc1ccc(NC(=O)NCc2cccnc2)cc1Cl	Shiga inhibitor 39, CHX counter 32
O=C(COc1ccc2c3c(c(=O)oc2c1)CCC3)N1CCCCC1	Shiga inhibitor 86.1, CHX counter 25.0
CCN(CC)c1ccc(N=CN2CCOCC2)cc1	none
CC(C)CCn1c(Sc2nc3ccccc3o2)nc2c1c(=O)[nH]c(=O)n2C	Shiga inhibitor 69, CHX counter 73
O=C(NNC(=O)c1cccs1)c1ccccn1	none (no result: NS1 function inh, LmPK inh, Shiga inhibitor, SARS PLP yeast, CHX counter)
COC(=O)[C@]1(C)N[C@H](CN(C)S(=O)(=O)c2ccc(C)cc2)[C@@H]2C(=O)N(C)C(=O)[C@@H]21	none (no result: NS1 function inh, LmPK inh, Shiga inhibitor, CHX counter)
COCCCNC(=S)NNC(=S)Nc1ccc(F)cc1F	Shiga inhibitor 54, CHX counter 44
OCCCN=c1cc(-c2ccccc2)oc2ccc(Cl)cc12	Shiga inhibitor 97, CHX counter 35
O=C(NNC(=O)C(c1ccccc1)c1ccccc1)c1ccccc1O	none (no result: NS1 function inh, LmPK inh, Shiga inhibitor, SARS PLP yeast, CHX counter)
O=C(Nc1ccc2c(c1)OCCO2)c1cc(-n2cnnc2)ccc1Cl	none
COCC1CCN(Cc2nc(-c3ccc4c(c3)OCO4)no2)C1 (centres undefined)	Shiga inhibitor 67.2, CHX counter 38.6
COc1ccc2cc(-c3cc(C(=O)OCC(=O)NC4CCS(=O)(=O)C4)c4ccccc4n3)ccc2c1 (centres undefined)	CHX counter 26
O=c1[nH]c2ccc(NCc3ccc(OCc4ccccc4Cl)cc3)cc2[nH]1	CHX counter 23
O=C(O)c1ccc(Oc2ccc([N+](=O)[O-])cc2)c([N+](=O)[O-])c1	none (no result: NS1 function inh, LmPK inh, Shiga inhibitor, SARS PLP yeast, CHX counter)
NC(=O)C1CCN(C(=O)c2ccc3nc(N4CCCCC4)sc3c2)CC1	Shiga inhibitor 71, CHX counter 35
Cc1ncsc1CCOC(=O)c1ccccc1	Shiga inhibitor 58, CHX counter 38
Cc1ccc(CCNC(=O)c2ccc(CS(=O)(=O)c3ccc(Cl)cc3)o2)cc1	none (no result: NS1 function inh, LmPK inh, Shiga inhibitor, SARS PLP yeast, CHX counter)
COCCn1c(C)cc(C(=O)CSc2nncn2-c2ccccc2)c1C	none
COCCn1c(SCc2ccc(OC)c(F)c2)nnc1-c1ccncc1	none
Cc1cc(C(=O)CN2C(=O)c3ccccc3S2(=O)=O)c(C)n1-c1ccccc1	none
Cc1onc(-c2ccccc2)c1-c1ccnn1S(=O)(=O)c1ccc(Cl)cc1	Shiga inhibitor 88, CHX counter 44
COc1ccccc1OCc1csc(N)n1	none (no result: NS1 function inh)
CC(C)Oc1ccccc1/C=N/NC(=O)c1ccc(F)cc1	Shiga inhibitor 20.4, CHX counter 27.3
Cc1nnc(SCc2cnc(-c3ccc(C(C)C)cc3)s2)n1C	CHX counter 27 (no result: Tb PYK inh)
O=C(C=Cc1ccccc1F)c1ccccc1	none (no result: NS1 function inh, LmPK inh, Shiga inhibitor, SARS PLP yeast, CHX counter)
COc1ccc2ccccc2c1/C=N/NC(=O)c1ccccc1F	CHX counter 11
O=C(Cn1c(=O)n(Cc2ccc3c(c2)OCO3)c(=O)c2oc3ccccc3c21)Nc1ccccc1F	none (no result: NS1 function inh, LmPK inh, Shiga inhibitor, SARS PLP yeast, CHX counter)
COc1ccc(/C=N/NC(=O)c2cc(C)n(-c3ccccc3)c2C)cc1OC	Shiga inhibitor 87, CHX counter 25 (no result: NS1 function inh)
CCOC(=O)c1c(NC(=O)c2cc(-c3ccc(Cl)cc3)on2)sc(C)c1C	none (no result: NS1 function inh, LmPK inh, Shiga inhibitor, SARS PLP yeast, CHX counter)
O=C(CCC(=O)c1cccs1)NNC(=O)c1cc(Cl)ccc1Cl	none (no result: NS1 function inh, LmPK inh, Shiga inhibitor, CHX counter)
CC1=NN(c2ccc([N+](=O)[O-])cc2)C(=O)/C1=C\N(C)C	LmPK inh 16µM, CHX counter 22
OC(c1ccc(F)c(F)c1)c1nc(-c2ccccc2)cs1 (centres undefined)	none (no result: NS1 function inh, LmPK inh, Shiga inhibitor, SARS PLP yeast, CHX counter)
O=C(NCCc1c[nH]c2ccccc12)c1ccccc1	Shiga inhibitor 94, CHX counter 39
Cc1nc2ccccc2c(=O)n1-c1ccc(F)cc1	none
Fc1ccc(-n2nnc(-c3cnc4ccccc4c3)n2)cc1	LmPK inh inconclusive, Shiga inhibitor 62, CHX counter 46
COc1ccc(CNC(=O)C2COc3ccccc3O2)cc1 (centres undefined)	Shiga inhibitor 39, CHX counter 29
COc1ccc(-c2coc3cc(O)c(OC)cc3c2=O)cc1	none (no result: NS1 function inh, LmPK inh, Shiga inhibitor, CHX counter)
Cc1cccnc1NC(=O)C1CCC1	none (no result: Shiga inhibitor)
Cn1c2cc(B(O)O)sc2c2cnn(Cc3ccc(F)cc3F)c(=O)c21	none (no result: NS1 function inh, LmPK inh, Tb PYK inh, Shiga inhibitor, CHX counter)

Source: PubChem (National Center for Advancing Translational Sciences (NCATS))
